Experiment [1] concerns TAB165. Briefly: qHTS profiling for inhibitors of Plasmodium falciparum proliferation (AID 504749). The conditions noted are these: P. falciparum in erythrocytes, SYBR Green DNA, 72 h; series mostly up to 28.7 µM. The essentials:
(§1)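 P. falciparum-infected erythrocytes (0.3% parasitemia, 2.5% hematocrit final) were exposed to compounds for 72 h at 37 C in 5% CO2, then lysed with SYBR Green buffer overnight at room temperature; parasite DNA fluorescence was normalized to artemisinin and DMSO controls.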
(Quantitative high-throughput screening tests each substance at several concentrations.)

The subject of experiment [2] is W2. The experiment is described as above. The conditions noted are these: P. falciparum in erythrocytes, SYBR Green DNA, 72 h; series mostly up to 28.7 µM. The essentials:
as §1

For experiment [3], the system named is CRL-7250. Briefly: Cytotoxic Profiling of Annotated Libraries Using Quantitative High-Throughput Screening (AID 1296008). For max response: % is set by controls: 0 for no effect and ±100 for the full control effect. Particulars: Five cell lines viability, CellTiter-Glo ATP luminescence, 48-72 h; max response: active compounds read low. The essentials: (§2)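 Compounds were pin-transferred onto cells and incubated 48 or 72 hr at 37 degree Celsius, 95% humidity. CellTiter-Glo was added, plates sat 10 min at room temperature, then ATP-coupled luminescence was imaged as the viability read-out.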
(In ATP-based viability assays light output follows the ATP content of the culture.)

In experiment [4] the test system is HEK293. The experiment is described as above. Particulars: Five cell lines viability, CellTiter-Glo ATP luminescence, 48-72 h; max response: active compounds read low. The essentials:
as §2

The subject of experiment [5] is HaCat. The experiment is described as above. The conditions noted are these: Five cell lines viability, CellTiter-Glo ATP luminescence, 48-72 h; max response: active compounds read low. The essentials: as §2
In experiment [6] the test system is KB-3-1. The experiment is described as above. Particulars: Five cell lines viability, CellTiter-Glo ATP luminescence, 48-72 h; max response: active compounds read low. The essentials:
as §2

Experiment [7] relates to NIH3T3. The description is as above. The conditions noted are these: Five cell lines viability, CellTiter-Glo ATP luminescence, 48-72 h; max response: active compounds read low. The essentials: as §2
Experiment [8] deals with HACAT. Description: qHTS assay to identify novel small-molecules to repurpose for Merkel cell carcinoma treatment (AID 1296009). The conditions noted are these: MCC and control cell lines, CellTiter-Glo viability, 72 h. The essentials:
(§3)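 Cells exposed to NPC (8-point) and MIPE (11-point) compound dilutions for 72 hr at 37 degree celsius; viability read by CellTiter-Glo luminescence, normalized to no-cell and DMSO in-plate controls.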

Experiment [9] concerns HEK293T. The experiment is described as above. Particulars: MCC and control cell lines, CellTiter-Glo viability, 72 h; at 44.8 µM (top of the series) unless noted. The essentials:
as §3

Experiment [10] has as its system MCC-13. Described as above. The conditions noted are these: MCC and control cell lines, CellTiter-Glo viability, 72 h; series mostly up to 46 µM. The essentials:
as §3

Setting [11] is: at 44.8 µM (top of the series) unless noted.

Values joined by “and” are separate entries in the source; they are usually repeats but may differ in a detail not shown here. Equal values may be shown once. Records with an inconclusive call do not appear. A structure can be active in one record and inactive in another. Unmarked numbers belong to inactive results. Active and inactive are the calls of the source. Calls come from the whole dose curve; as a rule, active = well fitted inhibition curve with a large enough effect; inconclusive = small, poorly fitted or top-dose-only effect; inactive = flat fitted curve, though single readings scatter.
Note: nearly all actives have a fitted effect of over 60% in size.
Potency is the fitted concentration of half-maximal effect.

For the molecule `O=P(O)(O)C(O)(Cc1cccnc1)P(=O)(O)O`, the Potency result in experiment [1], in experiment [2] and in experiment [10] was “inactive” throughout. For the same molecule, the max response in experiment [3] is -3.74% and -13.5% and 3.83%; in experiment [4] it was -6.47% and -0.4%; in experiment [5], -18.6%; in experiment [6], 16.5% and 4.21% and 6.74%; in [7] it was -4.1% and 0.573%. In addition, the molecule was classed as inactive in experiment [4], in experiment [5], in [7], in experiment [8] (at 4.96 µM (top of the series)), in experiment [8] (at 44.8 µM (top of the series)) and in experiment [9].

For the molecule `Clc1ccccc1CN1CCc2sccc2C1`, the max response is -20.6% in experiment [3]; -7.82% in experiment [5]; 9.17% and -6.26% in experiment [6]; 1.51% and 3.19% in experiment [7]. Further, the outcome in experiment [3] was inactive. The Potency result in experiment [10] is “inactive”.

`CNCC[C@H](Oc1cccc2ccccc12)c1cccs1`: the Potency in [1] was 12.6 µM (active); in experiment [2] it was 1.9 µM (active); in experiment [4], 21.1 µM (active). In addition, the max response in experiment [3] was -21.6%; in experiment [6] it was -19.6% and -13.2%. In addition, the molecule was classed as inactive in [3], in [5] and in [8] (setting [11]). Besides, the Potency entry in experiment [10] was “inactive”.

Regarding `CN(C)CCc1c[nH]c2ccc(CS(=O)(=O)N3CCCC3)cc12`, the Potency result in experiment [1], in [2] and in experiment [10] was “inactive” each time. Also, the max response was -0.155% and 1.13% in [3]; -11.2% and 1.86% in [4]; -24.1% in [5]; 10.6% and 7.32% in experiment [6]; -1.45% and -5.53% in [7]. Further, the outcome in [5] and in experiment [8] (setting [11]) was inactive.

In the case of `CCc1cc(C(N)=S)ccn1`, the Potency entry in [1], in [2] and in experiment [10] was “inactive” in each case. Also, the max response in [3] is -4.32% and -3.13%; in experiment [4] it was -11.8%; in experiment [5], -10.8%; in experiment [6] it was -6.3% and 8.73%; in experiment [7] it was -2.49%. Also, the result in experiment [4], in [5], in experiment [7], in [8] (setting [11]) and in experiment [9] was inactive.

With `O=C(O)c1cn(C2CC2)c2cc(N3CCNCC3)c(F)cc2c1=O`, the Potency in experiment [2] is 4.55 µM (active). Also, the max response is -2.76% and -7.47% in experiment [3]; -1.15% in [6]. For the same molecule, the call in [4], in experiment [5], in [6], in [7], in experiment [8] (setting [11]) and in experiment [9] was inactive. Besides, the Potency result in [10] is “inactive”.

Turning to `C[C@@H](NCCCc1cccc(C(F)(F)F)c1)c1cccc2ccccc12`, the results for the Potency in experiment [1], in experiment [2] and in [7] were 3.98 µM (active), 1.69 µM (active) and 18.8 µM (active), respectively. Besides, the result in [3] and in [7] was inactive. The results for the max response in experiment [5] and in experiment [6] were -15.9% and 5.7%, respectively. Moreover, the Potency result in experiment [10] was “inactive”.

With `CN(C)c1ccc(C(=C2C=CC(=[N+](C)C)C=C2)c2ccc(N(C)C)cc2)cc1`, the Potency was 0.251 µM (active) in experiment [1]; 0.12 µM (active) in experiment [2]; 211 nM (active) and 59 nM (active) in [3]; 237 nM (active) and 105 nM (active) in [4]; 1.06 µM (active) and 935 nM (active) in experiment [5]; 7.31 µM (active) and 93.5 nM (active) in experiment [6]. Moreover, the Potency in experiment [7] was 944 nM (active) and 372 nM (active); in [10], 750 nM (active) and 743 nM (active).

Turning to `CNC1CCCN(c2c(F)cc3c(=O)c(C(=O)O)cn(C4CC4)c3c2OC)C1` (configuration not stated), the Potency result in [1] and in experiment [10] was “inactive” throughout. For the same molecule, the max response was -2.7% in [3]; -0.681% and -8.47% in [4]; 0.986% and -11% in [5]; -6.02% in experiment [7]. The result in experiment [6] and in experiment [7] was inactive.

Regarding `CC[C@H](C)C(=O)O[C@H]1C[C@@H](C)C=C2C=C[C@H](C)[C@H](CC[C@@H]3C[C@@H](O)CC(=O)O3)[C@H]21`, the Potency entry in experiment [1] is “inactive”. Further, the Potency is 2.66 µM (active) and 13.2 µM (active) and 3.17 µM (active) in [3]; 11.8 µM (active) in [5]; 21.1 µM (active) in experiment [10]. The max response in experiment [4] was -37.5%; in experiment [7], -16.3%.

For the molecule `CCOC(=O)[C@H](CCc1ccccc1)N[C@H]1CCc2ccccc2N(CC(=O)O)C1=O`, the max response in experiment [3] was -7.52%; in experiment [6], 4.39%. In addition, the Potency in experiment [4] was 18.7 µM (active). Besides, the molecule was called inactive in experiment [5] and in [8] (setting [11]). The Potency result in [10] is “inactive”.

Regarding `CC(C)NCC(O)c1ccc(NS(C)(=O)=O)cc1` (configuration not stated), the Potency entry in [1], in [2] and in experiment [10] was “inactive” throughout. In addition, the molecule was classed as inactive in experiment [3], in experiment [5] and in experiment [8] (setting [11]). Besides, the max response is 0.785% in experiment [4]; 2.03% and 6.79% in experiment [6]; 4.22% in experiment [7].

In the case of `Nc1nc(=S)c2[nH]cnc2[nH]1`, the Potency in experiment [3] was 18.8 µM (active); in [4] it was 3.76 µM (active) and 9.35 µM (active); in experiment [5], 1.5 µM (active) and 4.69 µM (active); in experiment [6], 5.17 µM (active) and 3.66 µM (active) and 1.32 µM (active); in [7], 841 nM (active) and 3.32 µM (active); in experiment [10] it was 4.22 µM (active).

For `NC(=O)c1ccc2[nH]ccc2c1`, the max response was -5.07% in [3]; -1.44% in experiment [4]; 0.172% in experiment [5]; 5.8% in [6]; -9.23% in experiment [7]. Besides, the Potency entry in [10] was “inactive”.

In the case of `CCN1CCCC1CNC(=O)c1cc(S(N)(=O)=O)ccc1OC` (configuration not stated), the molecule was classed as inactive in [3] and in experiment [6]. The max response in [4] is -9.26%; in experiment [5], 2.07%; in experiment [7], -4.16%. Also, the Potency entry in [10] is “inactive”.

On to `CCOC(=O)c1ccc(C#Cc2ccc3c(c2)C(C)(C)CCS3)nc1`, for which the max response was -0.581% and -12.4% in experiment [3]; 5.71% and 0.466% in [6]; -3.55% in experiment [7]. The result in [5], in experiment [7] and in experiment [8] (setting [11]) was inactive. The Potency result in experiment [10] was “inactive”.

For the origin of these results see PubChem BioAssay (NCATS).
